Assay results taken from PubChem BioAssay (Tox21).
Inconclusive results are not listed. Activity calls are given as the source filed them. Unless noted, calls come from the whole dose curve; as a rule, active = well fitted curve in the direction sought with a large enough effect in the repeat runs; inconclusive = weak or mixed curves; inactive = flat fitted curve, though single readings scatter.

Legend:
[1] = qHTS assay to test for compound auto fluorescence at 535 nm (green) in HEK293 cells (AID 720680)
[2] = qHTS assay to test for compound auto fluorescence at 460 nm (blue) in HEK293 cell free culture (AID 720681)
Procedure, shortened: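 Blue fluorescence (Ex 405/Em 460 nm, triamterene-equivalent) was read immediately after pin transfer of compound or DMSO into medium (DMEM, 10% FBS) without cells.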

[3] = qHTS assay to test for compound auto fluorescence at 535 nm (green) in HEK293 cell free culture (AID 720682)
Procedure, shortened: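 Fluorescein serves as the green reference fluorophore; each compound's intrinsic emission at 535 nm (excitation 485 nm) is reported as an equivalent amount of that dye, measured in serum-containing DMEM without cells.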

[4] = qHTS assay to test for compound auto fluorescence at 590 nm (red) in HEK293 cell free culture (AID 720683)
Procedure, shortened: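 Red-channel autofluorescence of compounds in culture medium (DMEM, 10% FBS), no cells, measured at 540/590 nm. Rose Bengal sodium is the reference fluorophore for equivalence.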

[5] = qHTS assay to test for compound auto fluorescence at 590 nm (red) in HepG2 cell free culture (AID 720684)
Procedure, shortened: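 Steps: dispense MEM/10% FBS medium, no cells; pin compound or DMSO vehicle; read red channel, Ex/Em 540/590 nm. Output given as Rose Bengal sodium equivalents.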

[6] = qHTS assay to test for compound auto fluorescence at 460 nm (blue) in HepG2 cell free culture (AID 720685)
Procedure, shortened: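 Compound (23 nL) or DMSO pinned into cell-free MEM with 10% FBS; blue fluorescence read at 405/460 nm excitation/emission, expressed as auto-fluorescence equivalency to triamterene.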

[7] = qHTS assay to test for compound auto fluorescence at 460 nm (blue) in HepG2 cells (AID 720687)
Procedure, shortened: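 Blue-channel autofluorescence (Ex/Em 405/460 nm, triamterene-equivalent) was measured after 1 hr compound exposure at 37 C, 5% CO2. Cells were HepG2, plated overnight at 37 C in MEM plus 10% FBS.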

[8] = target: Glucocorticoid receptor (Homo sapiens) (UniProt P04150); assay: qHTS assay to identify small molecule agonists of the glucocorticoid receptor (GR) signaling pathway (AID 720691; active = well fitted activation curve with a large enough effect in the signal ratio in the repeat runs, not every such curve was filed as active; the % refers to the signal ratio)
Procedure, shortened: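 Beta-lactamase reporter activity, read as fluorescence intensity, was measured in GR-bla HeLa cells exposed to compounds for 18 h at 37 C and then loaded with LiveBLAzer B/G FRET substrate for 2 h at room temperature.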

[9] = qHTS assay to test for compound auto fluorescence at 535 nm (green) in HepG2 cell free culture (AID 720686)
[10] = target: Glucocorticoid receptor (Homo sapiens) (UniProt P04150); assay: qHTS assay to identify small molecule antagonists of the glucocorticoid receptor (GR) signaling pathway (AID 720692; active = well fitted inhibition curve with a large enough effect in the signal ratio in the repeat runs, not every such curve was filed as active; the % refers to the signal ratio)
Procedure, shortened: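 Fluorescence from cleaved LiveBLAzer B/G FRET substrate reports GRE-driven beta-lactamase in HeLa cells; compounds are tested against 5 nM dexamethasone (final) over 18 h at 37 C, substrate incubation 2 h at room temperature.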
% is set by controls: 0 for no effect and ±100 for the full control effect.

Chain of Glucocorticoid receptor (Homo sapiens) (P04150 whole entry, looked up): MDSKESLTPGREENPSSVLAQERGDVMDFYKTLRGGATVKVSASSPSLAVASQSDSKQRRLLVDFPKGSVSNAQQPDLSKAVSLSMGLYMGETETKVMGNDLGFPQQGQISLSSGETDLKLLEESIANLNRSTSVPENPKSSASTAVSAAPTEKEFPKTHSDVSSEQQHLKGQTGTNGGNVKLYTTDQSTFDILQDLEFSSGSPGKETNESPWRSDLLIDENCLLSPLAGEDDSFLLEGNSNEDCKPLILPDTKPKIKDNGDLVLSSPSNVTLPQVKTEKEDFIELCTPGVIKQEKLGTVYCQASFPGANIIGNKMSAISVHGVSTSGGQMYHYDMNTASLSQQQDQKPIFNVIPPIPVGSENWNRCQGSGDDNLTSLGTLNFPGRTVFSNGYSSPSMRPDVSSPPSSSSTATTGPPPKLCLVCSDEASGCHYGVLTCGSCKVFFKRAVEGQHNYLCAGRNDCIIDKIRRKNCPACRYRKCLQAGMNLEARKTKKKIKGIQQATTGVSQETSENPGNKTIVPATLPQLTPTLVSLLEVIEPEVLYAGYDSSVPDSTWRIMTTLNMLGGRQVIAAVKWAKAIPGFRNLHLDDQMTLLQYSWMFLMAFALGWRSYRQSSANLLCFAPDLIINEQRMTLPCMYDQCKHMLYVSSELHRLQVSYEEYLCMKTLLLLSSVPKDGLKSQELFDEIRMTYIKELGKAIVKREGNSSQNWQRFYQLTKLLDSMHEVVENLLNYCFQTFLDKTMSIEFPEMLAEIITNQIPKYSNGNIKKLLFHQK

N#C/C(=C1\SCC(c2ccccc2Cl)S1)n1ccnc1 (stereo unspecified)
inactive: outcome [1] | Potency [2] | outcome [3] | outcome [4] | outcome [5] | Potency [6] | Potency [7] | Potency [8]

C[N+](C)(C)CCOC(N)=O
inactive: outcome [1] | Potency [2] | outcome [3] | outcome [4] | outcome [5] | Potency [6] | Potency [7]

CC[C@@H]([C@H](C)O)n1ncn(-c2ccc(N3CCN(c4ccc(OC[C@@H]5CO[C@@](Cn6cncn6)(c6ccc(F)cc6F)C5)cc4)CC3)cc2)c1=O
inactive: outcome [1] | Potency [2] | outcome [3] | outcome [4] | outcome [5] | Potency [6] | Potency [7] | Potency [8]

Nc1nccs1
inactive: outcome [1] | Potency [2] | outcome [3] | outcome [4] | outcome [5] | Potency [6] | outcome [9] | Potency [7] | Potency [10]

Cc1occc1C(=O)Nc1ccc(C(=O)N2CCC(F)(F)/C(=C\C(=O)N3CCC(N4CCCCC4)CC3)c3ccccc32)cc1
inactive: outcome [1] | Potency [2] | outcome [3] | outcome [4] | outcome [5] | Potency [6] | outcome [9] | Potency [7] | Potency [10]

Nc1ccc(S(=O)(=O)O)c(N)c1
inactive: outcome [1] | Potency [2] | outcome [3] | outcome [4] | outcome [5] | Potency [6] | outcome [9] | Potency [7] | Potency [10]

CCCCCCCCSCCO
inactive: outcome [1] | Potency [2] | outcome [3] | outcome [4] | outcome [5] | Potency [6] | outcome [9] | Potency [7] | Potency [10]

O=C(CCCN1CCC(O)(c2ccc(Br)cc2)CC1)c1ccc(F)cc1
inactive: fluorescence, % of fluorescein [1] -0.0174% [at 18.6 µM] | fluorescence, % of fluorescent control [2] 0.0856% [at 18.6 µM] | activity change [3] 0.0165% [at 18.6 µM] | fluorescence, % of fluorescent control [4] 0.118% [at 18.6 µM] | fluorescence, % of Rose Bengal [5] -0.294% [at 18.6 µM] | fluorescence, % of fluorescent control [6] 0.0015% [at 18.6 µM] | fluorescence, % of fluorescein control [9] -0.0224% [at 18.6 µM] | fluorescence, % of fluorescent control [7] 0.0362% [at 18.6 µM] | Potency [8] | Potency [10]

O=C(CCCCCCCCC#CI)Oc1ccccc1
inactive: outcome [1] | Potency [2] | outcome [3] | outcome [4] | outcome [5] | Potency [6] | outcome [9] | Potency [7] | Potency [10]

CC(CCc1ccc2c(c1)OCO2)NN (stereo unspecified)
inactive: outcome [1] | Potency [2] | outcome [3] | outcome [4] | outcome [5] | Potency [6] | outcome [9] | Potency [7] | Potency [10]

c1ccc(COCc2ccccc2)cc1
inactive: outcome [1] | Potency [2] | outcome [3] | outcome [4] | outcome [5] | Potency [6] | outcome [9] | Potency [7] | Potency [8] | Potency [10]

C[N+]1(C)CCC(=C(c2ccccc2)c2ccccc2)CC1
inactive: fluorescence, % of fluorescein [1] -0.0107% [at 18.6 µM] | fluorescence, % of fluorescent control [2] -0.269% [at 18.6 µM] | activity change [3] -0.0334% [at 18.6 µM] | fluorescence, % of fluorescent control [4] -0.165% [at 18.6 µM] | fluorescence, % of Rose Bengal [5] 0.107% [at 18.6 µM] | fluorescence, % of fluorescent control [6] -0.143% [at 18.6 µM] | fluorescence, % of fluorescent control [7] 0.0159% [at 18.6 µM] | Potency [8] | Potency [10]

CC1=NN(c2ccc(C(=O)O)cc2)C(=O)C1
inactive: outcome [1] | Potency [2] | outcome [3] | outcome [4] | outcome [5] | outcome [9] | Potency [7]

CC(N)CN (stereo unspecified)
inactive: outcome [1] | Potency [2] | outcome [3] | outcome [4] | outcome [5] | outcome [9] | Potency [7] | Potency [8] | Potency [10]

COc1cc2ncnc(Nc3ccc(F)c(Cl)c3)c2cc1OCCCN1CCOCC1
inactive: outcome [1] | Potency [2] | outcome [3] | outcome [4] | outcome [5] | outcome [9] | Potency [7] | Potency [8]

NC(=O)N(O)[C@@H]1C=C[C@H](Oc2cccc(Oc3ccc(F)cc3)c2)C1
inactive: outcome [1] | Potency [2] | outcome [3] | outcome [4] | outcome [5] | Potency [6] | Potency [7] | Potency [8]

CN1CCN(c2c(F)cc3c(=O)c(C(=O)O)cn4c3c2OCN4C)CC1
inactive: outcome [1] | Potency [2] | outcome [3] | outcome [4] | outcome [5] | outcome [9] | Potency [7] | Potency [8] | Potency [10]

Nc1ccc(C(=O)OCCCOC(=O)c2ccc(N)cc2)cc1
inactive: outcome [1] | Potency [2] | outcome [3] | outcome [4] | outcome [5] | Potency [6] | Potency [7] | Potency [8] | Potency [10]
